Laboratory results reported in PubChem BioAssay (NCATS).
Records with an inconclusive call do not appear. The source made the active and inactive calls. Unless noted, calls come from the whole dose curve; as a rule, active = well fitted curve in the direction sought with a large enough effect; inconclusive = small, poorly fitted or top-dose-only effect, or another doubt; inactive = no such curve, though single readings can be large; an effect the other way counts as inactive or inconclusive.

Assays:
[1] = S16 Schwann cell viability assay (CellTiter-Glo assay) (AID 624031);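 note: native untransfected S16 rat Schwann cells; cellular ATP luminescence as a viability measure; nearly all actives have a fitted effect of over 70% in size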
Method in brief: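 Rat S16 Schwann cells without reporter constructs received compound or DMSO for 24 h at 37 °C under 5% CO2. Cellular ATP was then quantified by CellTiter-Glo luminescence, with vehicle wells defined as 0% activity and cell-free wells as reference.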

[2] = S16 Schwann cell PMP22 intronic element beta-lactamase assay (AID 624044; calls by dose curve; note: nearly all actives have a fitted effect of over 15% in size)
Method in brief: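 Beta-lactamase reporter under a PMP22 intronic regulatory element in stable S16 rat Schwann cells; 24 h compound exposure. 460 nm blue signal normalized between DMSO (0%) and potassium clavulanate, with 535 nm FRET tracking viability; curves classed by r2 and response.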

3D7 = test: qHTS profiling for inhibitors of Plasmodium falciparum proliferation (AID 504749); note: nearly all actives have a fitted effect of over 60% in size; conditions: P. falciparum in erythrocytes, SYBR Green DNA, 72 h; series mostly up to 12.8 µM
Method in brief: (§1)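 SYBR Green fluorescence of parasite DNA, read after lysis and overnight dark incubation, measured growth over 72 h in erythrocyte culture at 0.3% parasitemia and 2.5% hematocrit. Data normalised to DMSO and 0.29 uM artemisinin, with plate-drift correction.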

AS120 = test: as above; conditions: P. falciparum in erythrocytes, SYBR Green DNA, 72 h; series mostly up to 12.8 µM
Method in brief: as §1

ATS189 = test: as above; conditions: P. falciparum in erythrocytes, SYBR Green DNA, 72 h; series mostly up to 12.8 µM
Method in brief: as §1

CP185 = test: as above; conditions: P. falciparum in erythrocytes, SYBR Green DNA, 72 h; series mostly up to 12.8 µM
Method in brief: as §1

CP191 = test: as above; conditions: P. falciparum in erythrocytes, SYBR Green DNA, 72 h; series mostly up to 12.8 µM
Method in brief: as §1

CP237 = test: as above; conditions: P. falciparum in erythrocytes, SYBR Green DNA, 72 h; series mostly up to 12.8 µM
Method in brief: as §1

CP247 = test: as above; conditions: P. falciparum in erythrocytes, SYBR Green DNA, 72 h; series mostly up to 12.8 µM
Method in brief: as §1

CP256 = test: as above; conditions: P. falciparum in erythrocytes, SYBR Green DNA, 72 h; series mostly up to 12.8 µM
Method in brief: as §1

CP297 = test: as above; conditions: P. falciparum in erythrocytes, SYBR Green DNA, 72 h; series mostly up to 12.8 µM
Method in brief: as §1

CP315 = test: as above; conditions: P. falciparum in erythrocytes, SYBR Green DNA, 72 h; series mostly up to 12.8 µM
Method in brief: as §1

CP329 = test: as above; conditions: P. falciparum in erythrocytes, SYBR Green DNA, 72 h; series mostly up to 12.8 µM
Method in brief: as §1

ECU = test: as above; conditions: P. falciparum in erythrocytes, SYBR Green DNA, 72 h; series mostly up to 12.8 µM
Method in brief: as §1

JCK = test: as above; conditions: P. falciparum in erythrocytes, SYBR Green DNA, 72 h; series mostly up to 12.8 µM
Method in brief: as §1

N140 = test: as above; conditions: P. falciparum in erythrocytes, SYBR Green DNA, 72 h; series mostly up to 12.8 µM
Method in brief: as §1

PAD = test: as above; conditions: P. falciparum in erythrocytes, SYBR Green DNA, 72 h; series mostly up to 12.8 µM
Method in brief: as §1

PC49 = test: as above; conditions: P. falciparum in erythrocytes, SYBR Green DNA, 72 h; series mostly up to 12.8 µM
Method in brief: as §1

TAB113 = test: as above; conditions: P. falciparum in erythrocytes, SYBR Green DNA, 72 h; series mostly up to 12.8 µM
Method in brief: as §1

W2 = test: as above; conditions: P. falciparum in erythrocytes, SYBR Green DNA, 72 h; series mostly up to 12.8 µM
Method in brief: as §1

Measured: Potency

NC[C@@H]1O[C@@H](O[C@H]2[C@H](O)[C@H](O[C@@H]3O[C@H](CO)[C@@H](O)[C@H](N)[C@@H]3O)[C@@H](N)C[C@H]2N)[C@H](N)C[C@@H]1O
inactive: all assays above

CCCCC[C@H](O)/C=C\[C@@H]1[C@H](O)CC(=O)[C@@H]1CCCCCCC(=O)O
not listed: [2] | W2
inactive: all other assays above

C[C@H](CCC(=O)O)[C@H]1CC[C@@H]2[C@@H]3[C@@H](O)C[C@H]4C[C@@H](O)CC[C@@]4(C)[C@H]3CC[C@@]21C
inactive: all assays above

CCN[C@@H]1C[C@H](N)[C@H](O[C@H]2OC(CN)=CC[C@H]2N)[C@@H](O)[C@H]1O[C@H]1OC[C@@](C)(O)[C@@H](NC)[C@@H]1O
inactive: all assays above

C[C@@H]1O[C@H](O[C@@H]2\C=C/C=C\C=C/C=C\C[C@H](C)OC(=O)/C=C\[C@H]3O[C@@H]3C[C@H](O)C[C@]3(O)C[C@@H](O)[C@@H](C(=O)O)[C@H](C2)O3)[C@@H](O)[C@H](N)[C@@H]1O (stereo in doubt)
inactive: all assays above

CCc1c(C)[nH]c2c1C(=O)[C@H](CN1CCOCC1)CC2
not listed: [2]
inactive: all other assays above

C[C@@H]1C[C@H]2[C@@H]3C[C@H](F)C4=CC(=O)C=C[C@@]4(C)[C@]3(F)[C@H](O)C[C@]2(C)[C@@]1(O)C(=O)CO
inactive: all assays above
